# Nrf2 activator: qHTS of Nrf2 Activators; AREc32 ARE-luciferase reporter (MCF7-derived line), luminescence, 24 h; Potency, µM (series often up to 46.1 µM), without a hit: at the top dose activation, actives largely listed as activators; actives 0.31% (n = 410,000); AID 624171, 2012; note: potency is the fitted concentration of half-maximal effect; % of control where 0% means no effect; nearly all actives have a fitted effect of over 65% in size
#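 AREc32 cells carrying an ARE-driven firefly luciferase reporter were seeded at 1000 cells/well in OPTI-MEM with 5% FBS, then exposed to compound for 24 hr at 37 deg C. Luminescence was read with Steady-Glo after 30 min at RT.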
# A549 viability: Nrf2 qHTS screen for inhibitors: counterscreen for cytotoxicity | A549 ARE-Fluc cells, CellTiter-Fluor viability, 18-24 h | Potency, µM (top dose mostly 46 µM), without a hit: at the highest dose activity change, negative = cytotoxicity, usual class: inhibitors | actives 0.16% (n = 390,000) | AID 504648, 2011; note: potency is the fitted concentration of half-maximal effect; % is set by controls: 0 for no effect and ±100 for the full control effect
#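 A549 ARE_Fluc cells in 5% FBS OPTI-MEM were exposed to compounds in concentration-response for 18-24 h at 37 deg C. Viability was read by CellTiter-Fluor fluorescence (Ex 405/Em 525) after 30 min, before the luciferase read.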
# Nrf2 block: Nrf2 qHTS screen for inhibitors | A549 ARE-Fluc reporter, luciferase luminescence, 18-24 h | Potency, µM (series often up to 46 µM), inactives show at the top dose activity change, negative = inhibition, actives largely listed as inhibitors | actives 2.1% (n = 360,000); note: potency is the fitted concentration of half-maximal effect; % is set by controls: 0 for no effect and ±100 for the full control effect; nearly all actives have a fitted effect of over 60% in size
#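 A549 ARE_Fluc cells (5000/well, 5% FBS OPTI-MEM) pre-incubated 2 h, then treated with compounds 18-24 h at 37C/5% CO2 in concentration-response. CellTiter-Fluor viability read first; BugLite luciferase luminescence after 15 min at room temperature gives Nrf2 activity.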
# ALOX12 inh: Primary qHTS assay for inhibitors of human arachidonate 12S-lipoxygenase (ALOX12): Round 2. Polyunsaturated fatty acid lipoxygenase ALOX12 (Homo sapiens), P18054. purified 12hLO, xylenol orange hydroperoxide absorbance. Potency, µM (highest dose often 108 µM), for inactives: top-dose activity change, negative = inhibition, hits mostly inhibitors. actives 1.1% (n = 580,000). AID 1671190, 2021; note: potency is the fitted concentration of half-maximal effect; % is set by controls: 0 for no effect and ±100 for the full control effect
#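 Purified human 12hLO (150 nM final) in 25 mM Hepes, 0.01% Triton X-100, pH 7.0 was preincubated 15 min at room temperature with compound. Then 40 uM arachidonic acid was added, 30 min. Hydroperoxide was read by Fe-XO absorbance ratio 573/405 nm.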
# LDHA block: qHTS assay for inhibitors of human lactate dehydrogenase | purified LDHA, NADH/diaphorase-resazurin fluorescence; stronger effect = lower value | activity change, % (values are at about 110 or 230 µM) | actives 0.15% (n = 480,000) | AID 1347041, 2019; in the data active = activity change below about -30%; inconclusive = mostly about -25% to -30%;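 note: plate controls were DMSO wells for no effect and wells without enzyme for full effect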
#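 Human LDH5 (2 nM) was incubated with 0.06 mM NADH and 0.2 mM pyruvate for 5 min at room temperature in Tris pH 7.4. Remaining NADH was coupled through diaphorase/resazurin, and resorufin fluorescence was read at 0 and 20 min.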
# ERG-DNA inh: qHTS for Small Molecule Inhibitors of the ERG Ets/DNA interaction; fluorescence polarization, His-ERG Ets domain / labelled DNA; AID 624246, 2012; actives 0.028% (n = 370,000); Potency, µM (titrated, usually from 76.9 µM), inactives show at the top dose FP activity, negative = inhibition, most hits filed as inhibitors; Transcriptional regulator ERG (Homo sapiens), P11308; active = well fitted inhibition curve with a large enough effect in the polarisation, with a control signal flat; inconclusive = small, poorly fitted or top-dose-only effect, or effect the other way, or a change in a side signal; inactive = no such curve, though single readings can be large or run the other way; the % refers to the polarisation;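 note: polarization taken with two DNA probes labelled with fluorescein and Texas red; potency is the fitted concentration of half-maximal effect; % of control where 0% means no effect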
# Target sequence (P11308 whole entry, looked up, the tested form may be a part): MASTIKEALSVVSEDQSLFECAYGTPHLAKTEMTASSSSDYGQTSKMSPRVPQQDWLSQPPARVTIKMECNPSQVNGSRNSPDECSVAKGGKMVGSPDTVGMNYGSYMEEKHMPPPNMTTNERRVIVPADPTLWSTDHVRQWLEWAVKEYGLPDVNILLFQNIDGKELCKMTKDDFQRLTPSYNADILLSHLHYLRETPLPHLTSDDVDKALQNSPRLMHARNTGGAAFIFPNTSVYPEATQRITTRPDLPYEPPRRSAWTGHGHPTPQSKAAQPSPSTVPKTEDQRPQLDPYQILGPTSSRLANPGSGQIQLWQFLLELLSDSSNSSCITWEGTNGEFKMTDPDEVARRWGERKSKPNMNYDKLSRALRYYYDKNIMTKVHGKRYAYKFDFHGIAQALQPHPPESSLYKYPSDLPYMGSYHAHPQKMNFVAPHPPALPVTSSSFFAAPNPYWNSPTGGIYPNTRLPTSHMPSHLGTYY
#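 His-tagged ERG Ets domain (1 uM in the protein solution; 300mM KCl, 50mM Tris-HCl, 1mM EDTA, 1mM DTT, pH 7.5) received compound, then a probe mix of 5 nM fluorescein-DNA and 100nM Texas-615-DNA. Fluorescence polarization was read for both dyes.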
# Active calls of the source: *; ? = inconclusive; . = no result shown; ! = not active in a repeat. Sampled rows, rich in hits. Any-hit rate of the full collection: about 2.7%. Unless noted, calls come from the whole dose curve; as a rule, active = well fitted curve in the direction sought with a large enough effect; inconclusive = small, poorly fitted or top-dose-only effect, or another doubt; inactive = no such curve, though single readings can be large; an effect the other way counts as inactive or inconclusive.
SMILES,Nrf2 activator,A549 viability,Nrf2 block,ALOX12 inh,LDHA block,ERG-DNA inh
Fc1cc(Br)ccc1NC(=S)NCc1cccs1,.,.,.,25.1µM*,-18.0,.
Cc1cc2nc(-c3ccc[nH]c3=O)[nH]c2cc1C,-1.1%,5.8%,11.6µM*,2.5%,-11.3,-0.1%
O=C(c1cc2ccccc2oc1=O)N1CCN(c2ccc(Cl)c(Cl)c2)CC1,.,.,.,14.2%,-8.3,.
COc1ccc(-n2c(=S)[nH]c3cc(C(=O)Nc4ccc(F)cc4)ccc3c2=O)c(OC)c1,4.0%,1.4%,20.6µM*,?,-3.2,6.4%
CCc1nnc(NC(=O)c2cccc(C(=O)Nc3nnc(CC)s3)n2)s1,3.5%,?,0.259µM*,19.6%,1.9,-3.4%
COc1cccc(Nc2cc(CN3CCC(C)(NC(C)=O)CC3)cc(OC)c2)c1,.,.,.,39.8µM*,.,.
Cn1nc(-c2cccnc2)nc2c(=O)n(C)c(=O)nc1-2,.,6.51µM*,7.31µM*,.,20.4,.
Cc1ccc(-c2nc(-c3nc(-c4ccc(C)cc4C)cs3)sc2C)cc1,.,.,.,?,6.6,.
COc1ccc(C)cc1NC(=O)C(Sc1nnc(-c2ccncc2)n1-c1ccc(Cl)cc1)c1ccccc1 (stereo not drawn),3.8%,-0.8%,25.9µM*,-4.5%,-5.9,-1.6%
CCCSC1=N/C(=C\C=C\c2ccco2)C(=O)S1,10µM*,-3.7%,5.6%,?,11.6,3.0%
O=C(CSC1=Nc2ccccc2C2CC=NN12)Nc1ccc2c(c1)OCO2 (stereo not drawn),-2.2%,1.6%,3.7%,-5.2%,-9.7,-2.9%
Cc1nc2cc(NC(=O)c3ccc([N+](=O)[O-])s3)ccc2s1,6.4%,-12.3%,6.51µM*,0.0%,-6.5,-1.4%
Cc1ccc(S(=O)(=O)NC[C@H]2O[C@@H](CO)[C@@H](O)[C@H]2N2CCN(c3cccc(C(F)(F)F)c3)CC2)cc1,.,.,.,15.8µM*,.,.
Cc1cc(Cl)ccc1NC(=O)Cn1nc(C(=O)O)c2ccccc2c1=O,.,.,.,-10.5%,7.1,.
O=C(O)c1cc(Br)ccc1NS(=O)(=O)c1cccc2nsnc12,-0.3%,-9.5%,0.1%,?,-47.4*,-10.1%
COc1ccc(-c2nc3c(=O)n(C)c(=O)nc-3n(C)n2)cc1,.,1.64µM*,1.46µM*,.,21.9,.
Cc1nc2c(C)cccn2c1/C(O)=C1\C(=O)C(=O)N(CCN(C)C)C1c1ccc(Br)cc1 (stereo not drawn),.,.,.,?,2.9,.
O=C(NCc1ccccc1)c1ccc(C2Nc3ccccc3S(=O)(=O)N2)cc1 (stereo not drawn),.,.,.,-8.8%,0.8,.
Cc1ccc(S(=O)(=O)N2C[C@@H]3[C@H]4CC[C@H](C4)[C@@H]3[C@@H](C)[C@@H]2c2ccco2)cc1,7.3%,24.1%,?,5.0%,-2.2,3.9%
O=C(COC(=O)c1ccc2[nH]c3c(c2c1)CCCC3)Nc1ccccc1Cl,-0.5%,-2.0%,?,-2.5%,-1.5,-1.6%
COc1ccc(NC(=O)CN2CCN(c3nc(-c4ccco4)c4c(c3C#N)CCC4)CC2)cc1,.,.,.,16.3%,1.7,.
CCOc1ccc(C2C(C#N)=C(N)Oc3cc(O)ccc32)cc1OCC (stereo not drawn),-0.8%,5.6%,?,-25.2%,-6.4,6.2%
CC(=O)C1=C(C)OC(N)=C(C#N)C1c1cc([N+](=O)[O-])ccc1Cl (stereo not drawn),12.6µM*,3.4%,0.7%,?,18.8,4.0%
Cc1ccc(S(=O)(=O)/N=C2/NC(=O)/C(=C/c3ccc(Br)o3)S2)cc1,0.3%,-9.4%,?,1µM*,?,.
COC(=O)c1ccc(C2C(C#N)=C(N)Oc3cc(N)ccc32)cc1 (stereo not drawn),5.1%,2.6%,-0.9%,?,2.2,-0.3%
CCN(C(=O)COC(=O)/C=C/c1ccc(Cl)c(Cl)c1)c1c(N)n(Cc2ccccc2)c(=O)[nH]c1=O,-0.5%,-13.6%,14.6µM*,-17.1%,-3.8,-7.0%
CCOC(=O)C1=CNS(=O)(=O)NC1c1ccc2ccccc2c1 (stereo not drawn),3.1%,0.8%,3.3%,31.6µM*,0.5,3.4%
